# Source: PubChem (National Center for Advancing Translational Sciences (NCATS))
# An excerpt weighted towards active compounds, which were near 19% of everything screened.
# TDP1 cell CPT – growth inhibition of DT40 Tdp1-/-;hTDP1 cells with camptothecin (screen for TDP1 inhibitors); actives 12% (n = 420,000); Potency, µM (top dose mostly 46.2 µM), usual class: inhibitors; chicken DT40 Tdp1-/-;hTDP1 cells + 20 nM CPT, ATP luminescence, 48 h; AID 686979; further: nearly all actives have a fitted effect of over 55% in size
#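 Chicken DT40 Tdp1-/- cells stably complemented with human TDP1 were seeded at 400 cells/well in medium containing 20 nM camptothecin, exposed to pin-transferred compounds, and grown at 37 °C for at least 48 hr. Viability was read as ATP luminescence.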
# HT1080-NT tox – kills 2HG-producing HT-1080-NT fibrosarcoma cells; Potency, µM (highest dose often 46.1 µM), actives largely listed as cytotoxic; AID 686970; actives 1.6% (n = 360,000); HT-1080-NT fibrosarcoma viability, CellTiter-Glo ATP luminescence, 48 h;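 further: NT is the 2HG producing partner of a matched IDH1 knockdown line; nearly all actives have a fitted effect of over 55% in size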
#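 HT-1080-NT; 750 cells/well; 5% FBS RPMI; 48 h compound, 37 degrees C; CellTiter-Glo luminescence; curve fitting and curve-class assignment.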
# TDP1 cell noCPT – qHTS for Inhibitors of human tyrosyl-DNA phosphodiesterase 1 (TDP1): qHTS in cells in absence of CPT; DT40 Tdp1-/- hTDP1 cells, no CPT, ATP luminescence, 48 h; Potency, µM (titrated, usually from 46.2 µM), actives largely listed as inhibitors; actives 15% (n = 420,000); AID 686978, 2013; further: nearly all actives have a fitted effect of over 55% in size
#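 Growth kinetics read by CellTiter-Glo luminescence after ≥48 hr at 37 °C. Cells: DT40 Tdp1-/- stably carrying human TDP1, 400 per well, compound exposure in the absence of CPT (DMSO vehicle).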
# HT1080 IDH1KD tx – HT-1080 IDH1 knockdown cell toxicity (counter line); actives 2% (n = 360,000); HT-1080 IDH1 knockdown viability, ATP luminescence, 48 h; AID 686971; Potency, µM (doses to about 46.1 µM), actives largely listed as cytotoxic
#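 IDH1KD HT-1080 cells, 750/well, RPMI + 5% FBS; compound pinned after 2 h settling; 48 h, 37 °C; CellTiter-Glo luminescence; % activity normalised to DMSO and no-cell wells; curves fitted, classed by r2 and efficacy.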
# IL-1B inflam inh – blocks inflammasome-driven IL-1 beta release | AID 743279 | THP-1 LPS/ATP IL-1B secretion, AlphaLISA, 16 h; hits give low values | actives 4.7% (n = 360,000) | activity change, % at 57.5 µM; in the data active means activity change below about -50%; inconclusive means mostly about -30% to -49%
#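 Secreted IL-1B measured by AlphaLISA bead assay after 16 h compound exposure of THP-1 cells; compounds (final up to 57.5 uM) added 1 h before LPS (250 ng/mL) and ATP (1.25 mM) stimulation; lower signal means less secretion.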
# Numbers stand for hits; . = inactive; ? = inconclusive; / = not tested or not shown; [ ] = dose if it differs, or a comment. Unless noted, the call rests on the fitted dose curve; in most records, active means well fitted curve in the direction sought with a large enough effect; inconclusive means small, poorly fitted or top-dose-only effect, or another doubt; inactive means no such curve, though single readings can be large; an effect the other way counts as inactive or inconclusive.
SMILES,TDP1 cell CPT,HT1080-NT tox,TDP1 cell noCPT,HT1080 IDH1KD tx,IL-1B inflam inh
Cc1ccc2cc(C(c3nnnn3CC3CCCO3)N3CCc4ccccc4C3)c(=O)[nH]c2c1 (stereo not drawn),.,.,?,.,.
O=C(NCCOC(=O)Nc1cccc2ccccc12)OCc1ccccc1,.,.,.,.,.
Cn1nccc1C(=O)N1CCCC(C(=O)c2cccc3ccccc23)C1 (stereo not drawn),?,?,23µM,.,.
Cc1ccccc1NC(=O)/C(C#N)=C/c1ccccc1C(F)(F)F,.,.,?,.,-72
CC(C)(C)C(=O)N1c2ccccc2CCc2ccccc21,?,.,?,.,.
CC(=O)c1cccc(NC(=O)c2oc(=O)c3ccccc3c2-c2ccccc2)c1,.,/,.,/,/
CCNC(=O)C1CCCN(C(=O)c2ccco2)CC1 (stereo not drawn),.,.,.,.,.
N=C(N)SCc1nc2ccccc2c(=O)n1-c1ccccc1,?,.,18µM,.,?
O=C(C1=C[C@@H](c2csc3ccccc23)C[C@@H](OCc2ccc(CO)cc2)O1)N1CCN(Cc2ccccc2)CC1,?,.,?,.,-60
COc1ccc(CCNC2=C(Cl)C(=O)N(CCc3ccccc3)C2=O)cc1OC,?,.,20.6µM,.,.
CC(C)(C)C(=O)O/N=C(\N)c1ccc(-c2csnn2)cc1,.,.,?,.,.
CCOc1ccc(CCN2C(=O)c3ccc(C(=O)O)cc3C2=O)cc1OCC,.,.,.,.,.
CCCc1[nH]nc2c1C(c1cn[nH]c1-c1ccc(F)cc1)C(C#N)=C(N)O2 (stereo not drawn),9.2µM,?,10µM,.,-90
COCCN1C(=O)N[C@@H](CCc2ccccc2)C(C(C)=O)=C1C,.,.,?,.,.
O=C(Nc1ccccc1)Nc1cccc(C(F)(F)F)c1,?,.,?,.,.
Cc1cc2c3c(c1)C1(C(=O)N3C(C)(C)CC2C)C(C#N)=C(N)Oc2cc(O)ccc21 (stereo not drawn),.,?,25µM,?,.
COc1cc(C(=O)/C=C/c2cccnc2)ccc1O,?,?,18.4µM,?,-99.2
CSc1ccc(NC(=O)N2CC=C(n3c(=O)[nH]c4ccccc43)CC2)cc1,8.2µM,.,8.2µM,?,.
CC[C@]12c3[nH]c4ccccc4c3CCN1C(=O)C(CC(=O)NCCc1ccccn1)C[C@@H]2C(=O)N1CCN(C(=O)c2ccco2)CC1 (stereo partly drawn),.,?,.,.,.
O=C(NCCCNC(=O)c1cnccn1)c1cccc(Cl)c1,.,.,.,.,.
CNS(=O)(=O)c1cccc(C(=O)OCC(=O)Nc2ccc(OC)cc2[N+](=O)[O-])c1,32.6µM,.,6.51µM,.,.
Cc1ccccc1CS(=O)(=O)CCC(=O)NCCN1CCN(c2cccc(Cl)c2)CC1,23.1µM,.,14.6µM,.,?
COc1ccc2cc(C(=O)N3CCN(c4ccc(F)cc4)CC3)[nH]c2c1,.,.,.,.,.
CC(OC(=O)c1ccccc1NS(=O)(=O)c1cccc(C(F)(F)F)c1)C(=O)N(C)Cc1ccccc1 (stereo not drawn),?,.,23µM,.,.
O=C(/C=C/c1cccnc1)c1cc(F)ccc1O,?,.,20.6µM,.,.
SMILES,TDP1 cell CPT,HT1080-NT tox,TDP1 cell noCPT,HT1080 IDH1KD tx,IL-1B inflam inh
CCOC(=O)c1c(S(=O)(=O)N2CCCC(C(=O)NCc3ccccc3Cl)C2)c(C)n(C)c1C (stereo not drawn),.,/,.,/,/
N#Cc1ccc(CN2C=NS(=O)(=O)c3ccccc32)cc1,.,.,.,.,.
COCc1nc2ccccc2n1CCc1ccccc1,.,.,?,.,.
O=C(OCC(=O)N1CCCCCC1)c1ccccc1Br,.,.[9.24 µM],.,.,.
O=c1c2ccccc2sn1-c1ccccc1F,2.6µM,.,2.9µM,?,-107
CN1C(C(=O)c2ccccc2)=C(N)c2ccccc2S1(=O)=O,.,.,.,.,.
O=C(CCCc1ccccc1)Nc1ccnn1C1CCN(Cc2ccccc2)CC1,?,.,?,.,.
COc1ccc(CCNC(=O)c2cc(C3CC3)on2)cc1OC,.,.,.,.,.
CCOc1cc(/C=N/NC(=O)C2CCCC2)ccc1OC(C)C,?,.,.,.,.
